Screening data: PubChem BioAssay, several laboratories
Peg3 promoter = reduces Peg3 promoter-driven luciferase expression in HeLa; AID 588405; actives 1.7% (n = 360,000); inhibition, % at 20 µM; HeLa PEG-Prom luciferase reporter, luminescence, overnight;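 active = inhibition of at least 50% at 20 µM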
KKLEB cytotox = counter-screen for CF NF-kB inhibitors: cytotoxicity. KKLEB CF airway cells viability, ATPlite luminescence, overnight; stronger effect = lower value; cells stimulated with P. aeruginosa culture filtrate. activity change (cytotoxicity), % at 5 µM. actives 0.36% (n = 360,000). AID 602141;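 active = corrected activity change at or below -50% at 5 µM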
HIF-2a inh = HIF-2a inhibition; inhibition, % at 18.8 µM; actives 0.72% (n = 360,000); 786-0 RCC cells HIF-2a reporter, luciferase luminescence, overnight; AID 624352;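 active = inhibition of the luminescence signal of 40% or more relative to plate controls, in a single-dose primary screen at 18.75 µM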
ABHD5 PLIN5 PPI = blocks binding of human ABHD5 to perilipin-5. Split G. princeps luciferase complementation, luminescence, 4 h. inhibition, % at 4 µM. actives 0.78% (n = 360,000). AID 602281;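 active = inhibition above the mean inhibition across every tested compound plus 3 SD, cut at about 22% in these data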;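 note: 0% = DMSO only wells and the 100% control is not disclosed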
Mdm2-MdmX inh = human Mdm2/MdmX binding inhibition | inhibition, % at 8 µM | SaOS-2 split-luciferase Mdm2/MdmX complementation, luminescence | O15151+Q00987 | actives 3% (n = 330,000);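 active = inhibition of at least 50% at 8 µM in the primary screen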
CF NFkB inh = inhibitors of cystic fibrosis induced NF-kB | KKLEB NF-kB-GFP reporter, PAF-induced, GFP fluorescence overnight | inhibition, % at 5 µM | actives 0.86% (n = 360,000);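 active = at least 50% inhibition at 5 µM, scaled per plate between neutral and stimulator controls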;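 note: PAF is a Pseudomonas aeruginosa culture filtrate used as stimulus; plate controls were PAF-stimulated DMSO wells for no effect and unstimulated DMSO wells for full effect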
Mdm2-MdmX conf = human Mdm2/MdmX binding inhibition, confirmed. shares compounds with Mdm2-MdmX inh. luminescent assay. inhibition, % at 8 µM. actives 55% (n = 10,000). AID 489028; in the data active = inhibition above about 40%
FLuc counter = counter-screen for Mdm2/MdmX inhibitors: full-length luciferase | shares compounds with Mdm2-MdmX inh | SaOS-2 full-length luciferase counterscreen, luminescence | inhibition, % at 8 µM | actives 77% (n = 6,200) | AID 504607;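 active = mean inhibition at 8 µM reaching about 37%, which flags the compound as non-specific, limit read from the data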;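 note: p53-null SaOS-2 cells with luciferase driven by a doxycycline-inducible promoter; compound on cells about two nights before reading with doxycycline added after day one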
* = called active by the depositor; . = not tested or not shown. The list is not random: actives were taken first. Their share in the collection is about 4.6%.

SMILES	Peg3 promoter	KKLEB cytotox	HIF-2a inh	ABHD5 PLIN5 PPI	Mdm2-MdmX inh	CF NFkB inh	Mdm2-MdmX conf	FLuc counter
C[C@@]12C(=O)Nc3cc(Cl)ccc3C(=O)N1[C@H]1c3ccccc3OC[C@@H]1[C@@H]2c1ccccc1	12.0	-14.1	16.4	3.6	22.1	26.9	.	.
COc1ccc2[nH]c(C)cc(=O)c2c1	16.8	-3.0	3.7	-7.1	16.8	4.2	.	.
COc1ccccc1N(C)S(=O)(=O)c1ccc(C(=O)NCCCN2CCCC2=O)cc1	-7.9	8.0	0.2	-1.5	.	-2.3	.	.
C=CCn1c(SCc2nc3ccccc3c(=O)[nH]2)nc2sc3c(c2c1=O)CCCC3	.	.	.	.	84.7*	.	19.5	.
Cc1ccc(S(=O)(=O)N2CCN(C(=O)CSC3CCCC3)CC2)c(C)c1	6.1	-2.4	4.5	-0.6	55.2*	3.5	11.9	.
COc1cc(Nc2nc3ccccc3nc2NS(=O)(=O)c2ccc([N+](=O)[O-])cc2)cc(OC)c1OC	24.2	3.1	-10.8	13.5	68.4*	26.8	36.0	55.2*
CCC(=O)NC(c1ccccc1OC)c1ccc2cccnc2c1O (configuration not stated)	47.2	-2.5	13.3	2.7	69.5*	-8.9	59.7*	32.5
CN1CCN(C(=O)c2cccc(-c3cnc4cnc(-c5ccccc5Oc5ccccc5)cn34)c2)CC1	20.7	-17.2	11.0	5.4	.	27.1	.	.
COc1ccccc1Nc1nc(N)nc(CCl)n1	26.3	-7.7	5.5	4.5	71.8*	13.0	68.5*	54.4*
CN(C)CCOc1nc(-c2ccccc2)nc2c1oc1ccccc12	99.8*	-0.1	2.3	21.4	70.8*	-67.0	28.6	.
O=C(COc1ccc(Cl)cc1Cl)N1CCCN(C(=O)COc2ccc(Cl)cc2Cl)CC1	30.8	-22.4	-18.2	20.4	58.7*	-15.0	21.1	.
COc1ccc(N2CC(O)=C(c3nc(-c4ccc(Cl)cc4)cs3)C2=N)cc1	23.9	-0.6	14.7	-3.9	52.8*	2.5	41.5*	62.6*
COc1ccc(N2CCN(C(=O)Cn3ncc4c([nH]c5ccccc54)c3=O)CC2)cc1	52.7*	-8.9	-0.4	-8.4	50.1*	42.9	15.8	.
CN(C)c1cc[n+](CC(=O)c2ccc(-c3ccccc3)cc2)cc1	30.6	-26.7	7.0	7.1	59.7*	47.9	44.3*	48.1*
CC1CC(C)CN(CCCNC(=O)c2ccc3c(c2)N(Cc2ccccc2)C(=O)c2ccccc2S3=O)C1 (configuration not stated)	20.9	-28.8	9.0	12.8	64.2*	11.4	40.8*	69.4*
COc1cc2[nH]c(=O)n(CCCCCC(=O)N3CC=C(c4ccccc4)CC3)c(=O)c2cc1OC	69.5*	-27.3	13.2	-3.9	59.1*	-1.1	30.2	.
Cc1cc(C[n+]2ncsc2N)c2ncccc2c1	-4.7	-5.7	18.6	4.0	98.7*	7.4	17.4	.
CCCc1cnc(NCCNCC(O)COc2ccc(Cl)c(Cl)c2)nc1 (configuration not stated)	106.9*	-3.6	4.6	5.2	55.6*	4.0	24.3	.
C[C@H]1COC[C@@H](C/C=C/c2ccccc2)N1c1ccccc1	11.0	12.2	3.9	-12.0	.	-16.5	.	.
Cc1nc(C)n(CC(C)C(=O)N2CCN(S(=O)(=O)c3ccc(Cl)cc3)CC2)n1 (configuration not stated)	18.2	-4.9	9.4	7.7	1.8	17.6	.	.
O=C(NCc1ccc(F)cc1)c1cc(C2CCCCN2C(=O)OCCF)on1 (configuration not stated)	6.0	16.3	16.2	-5.3	.	6.7	.	.
COc1ccccc1NS(=O)(=O)c1ccc(N/N=C/c2c(C)nn(-c3ccccc3)c2N2CCCC2)c([N+](=O)[O-])c1	24.7	-16.3	18.3	-1.7	22.8	23.7	.	.
Cc1nn(-c2cccc(Cl)c2)c(Cl)c1/C=N/NC(=O)c1cccs1	-28.7	-2.7	-102.3	-6.4	78.4*	0.4	53.5*	48.2*
CCCC/C(C)=N/NC(=O)CN(c1ccc(Br)cc1)S(=O)(=O)c1ccccc1	-6.6	9.3	11.5	-3.3	-13.0	10.7	.	.
CC(=O)OCC1=C(C(=O)O)N2C(=O)C(NC(=O)c3ccc(COc4ccc(Cl)cc4)o3)C2SC1 (configuration not stated)	-8.4	0.9	3.9	18.1	11.4	9.8	.	.
SMILES	Peg3 promoter	KKLEB cytotox	HIF-2a inh	ABHD5 PLIN5 PPI	Mdm2-MdmX inh	CF NFkB inh	Mdm2-MdmX conf	FLuc counter
CC(C)(C)OC(=O)[C@H](CCCCN)NC(=O)c1nc[nH]c1C(=O)N[C@@H](CCCCN)C(=O)OC(C)(C)C	5.1	-0.4	-2.4	-6.8	4.4	-18.3	.	.
CC(C)[C@H](NC(=O)C1CC(=O)N(c2ccc3c(c2)OCO3)C1)C(=O)NC1CCCC1 (some centres not stated)	8.7	-17.9	-1.1	-4.1	12.7	2.8	.	.
COc1ccc(S(=O)(=O)N(CC(=O)NCc2ccncc2)c2cc(C)cc(C)c2)cc1OC	4.3	0.4	8.5	7.1	10.9	-5.4	.	.
Cc1cc(Br)cc(/C=N/NC(=O)c2ccc3c(c2)OCO3)c1O	-54.8	0.0	-156.0	-3.0	67.9*	8.5	67.5*	33.0
COC(=O)c1ccc2nc(C3CCCCC3)c(Cc3ccccc3)n2c1	-12.8	-10.1	-34.1	-2.6	.	-1.5	.	.
CN=C1S/C(=C\c2cc(C)n(-c3ccccc3F)c2C)C(=O)N1C	-60.1	-26.2	-67.0	-7.3	55.6*	-18.3	39.5	99.6*
COc1cc(Br)cc2cc(C(=O)N3CCOCC3)c(=O)oc12	7.5	7.2	21.2	5.4	28.2	12.4	.	.
Cc1cc(C)c(OCC(=O)Nc2nc(-c3ccccn3)cs2)c(C)c1	14.0	-1.9	1.7	0.6	53.1*	-0.1	32.6	46.3*
O=C(NCCc1ccccc1)C1CCC(CNS(=O)(=O)c2ccc(F)cc2)CC1 (configuration not stated)	-45.0	-10.7	-51.4	0.8	31.8	-8.0	.	.
CCC(=O)Nc1nonc1-c1nc2ccccc2n1N(C(=O)CC)C(=O)CC	-8.0	12.9	-4.7	-7.9	25.5	5.0	.	.
CC(=O)OCC1=C(C(=O)O)N2C(=O)C(NC(=O)CCn3nc(C)c(Cl)c3C)C2SC1 (configuration not stated)	12.1	12.4	8.2	15.9	4.9	6.0	.	.
COC(=O)c1ccc(C(=O)NC2CCCc3c2cnn3-c2ccc(C)c(C)c2)cc1 (configuration not stated)	3.9	-9.8	-18.6	-9.9	59.9*	-5.2	72.3*	59.1*
CC(=O)Nc1ccc(S(=O)(=O)Nc2ccc3c(c2)OCCO3)cc1Cl	11.5	4.5	24.8	-2.6	15.4	-5.5	.	.
